# According to PubChem BioAssay (NCATS):
# Records with an inconclusive call do not appear. Active and inactive are the calls of the source. Unless noted, calls follow the shape of the dose curve; as a rule, active = well fitted curve in the direction sought with a large enough effect; inconclusive = small, poorly fitted or top-dose-only effect, or another doubt; inactive = no such curve, though single readings can be large; an effect the other way counts as inactive or inconclusive.
# What was measured:
# [1] = qHTS Assay for Lipid Storage Modulators (AID 1519; calls by dose curve; as to activity change, negative = inhibition: % is scaled to controls: 0 for no effect and ±100 for the full control effect); conditions: Drosophila S3 cells, BODIPY lipid droplet/cell ratio, laser cytometry, cells loaded with oleic acid
# Procedure, shortened: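 Cells seeded at 5,000 per well were treated with compounds over a concentration series and loaded with oleic acid (400 uM, as added). Lipid droplet fluorescence (488 nm excitation, 500-530 nm channel) was read by laser-scanning cytometry and normalized to 20 uM Triacsin C.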
# [2] = Validation of Assay for Modulators of Lamin A Splicing (AID 1459; active = well fitted curve in the direction sought with a large enough effect in the signal ratio; the % refers to the signal ratio;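 also: cells exposed to compound for two days before reading; 0% is about no effect; ratio rise marks activators and ratio drop marks inhibitors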); conditions: Lamin A splicing dual RFP/GFP fluorescence reporter; series mostly up to 9.22 µM
# Procedure, shortened: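 Dual-reporter HeLa S3 line (lamin A-EGFP minigene, DsRed2) treated with compounds 48 hrs, 0.5% DMSO final. Endpoint: EGFP/DsRed2 total intensity ratio from laser-scanning microplate cytometry.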
# [3] = molecular target: DNA repair nuclease/redox regulator APEX1 (Homo sapiens) (UniProt P27695); assay: qHTS Validation Assay for Inhibitors of the Human Apurinic/apyrimidinic Endonuclease 1 (APE1) (AID 1705;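 also: TAMRA fluorescence gain over two minutes as APE1 cuts a quenched THF abasic duplex; % is scaled to controls: 0 for no effect and ±100 for the full control effect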); conditions: purified APE1 endonuclease activity, fluorescence, titration; series mostly up to 57.1 µM
# Sequence of DNA repair nuclease/redox regulator APEX1 (Homo sapiens) (P27695 whole entry, looked up): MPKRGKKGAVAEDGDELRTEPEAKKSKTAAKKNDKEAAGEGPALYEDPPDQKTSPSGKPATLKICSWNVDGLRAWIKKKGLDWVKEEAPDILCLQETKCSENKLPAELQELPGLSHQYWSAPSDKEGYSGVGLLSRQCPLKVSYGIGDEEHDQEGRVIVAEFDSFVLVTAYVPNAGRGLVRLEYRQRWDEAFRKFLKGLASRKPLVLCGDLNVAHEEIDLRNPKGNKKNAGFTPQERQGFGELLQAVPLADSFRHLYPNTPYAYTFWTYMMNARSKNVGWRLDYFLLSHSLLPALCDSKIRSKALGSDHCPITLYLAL
# Procedure, shortened: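 Substrate: 50 nM final fluorophore/quencher THF-abasic duplex. Enzyme preincubated with compounds 15 min, RT. Progress derived from fluorescence difference, third minus first kinetic read.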
# [4] = Counterscreen for APE1 Inhibitors: Fluorescent Dye Displacement Validation Assay (AID 1707); conditions: fluorescent dye displacement from DNA; series mostly up to 57.1 µM;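 also: plate controls were ThO with dsDNA and no compound for no effect and ThO without dsDNA for full effect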
# Procedure, shortened: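 Thiazole Orange (250 nM) bound to 50 nM TAMRA-labelled dsDNA with tetrahydrofuran abasic site; displacement by DNA-binding compounds lowers fluorescence. Buffer 50 mM Tris-HCl pH 7.5, 50 mM NaCl, 2 mM MgCl2, 0.01% Tween-20; endpoint read at 480/540 nm.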
# [5] = molecular target: Endonuclease 4 (Escherichia coli (strain K12)) (UniProt P0A6C1); assay: Counterscreen for APE1 Inhibitors: qHTS Validation Assay for Inhibitors of Endonuclease IV (AID 1708); also: % is scaled to controls: 0 for no effect and ±100 for the full control effect; conditions: E. coli endonuclease IV, DNA cleavage fluorescence; series mostly up to 57.1 µM
# Procedure, shortened: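 Concentration-response counterscreen run identically to the APE1 assay: 15 min room-temperature preincubation of 2 nM enzyme with compound, reaction started with 50 nM quenched abasic DNA, progress taken from kinetic fluorescence.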
# [6] = qHTS for differential inhibitors of proliferation of Plasmodium falciparum line 7G8 (AID 1815); conditions: Plasmodium falciparum 7G8 proliferation inhibition; series mostly up to 28.7 µM;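 also: parasite growth measured after three days of incubation; plate controls were vehicle wells for no effect and reference inhibitor wells for full effect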
# [7] = qHTS for differential inhibitors of proliferation of Plasmodium falciparum line GB4 (AID 1816); conditions: Potency: Plasmodium falciparum GB4 proliferation inhibition; series mostly up to 28.7 µM;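 also: parasite growth measured after 72 h incubation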; also: potency is read from the fitted curve at half-maximal effect;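 as to activity change, negative = inhibition: 0% = vehicle DMSO and -100% = reference inhibitor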
# [8] = qHTS for differential inhibitors of proliferation of Plasmodium falciparum line 3D7 (AID 1876); also: potency is read from the fitted curve at half-maximal effect; conditions: P. falciparum 3D7 proliferation inhibition; series mostly up to 28.7 µM
# [9] = qHTS for differential inhibitors of proliferation of Plasmodium falciparum line D10 (AID 1877); conditions: series mostly up to 28.7 µM;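 also: parasites grown with compound for 72 h before DNA staining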; also: potency is read from the fitted curve at half-maximal effect;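 as to activity change, negative = inhibition: plate controls were vehicle wells for no effect and reference inhibitor wells for full effect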
# [10] = measured here: cell count channel max response
# [11] = measured here: lipid channel max response
structure (smiles),measurement,setting,value
Cc1cccc(N(C)C(=S)Oc2ccc3ccccc3c2)c1,"activity change, negative = inhibition",[1]; at 25.7 µM (top of the series),1.79% (inactive)
same,max response,[1]; [10],-7.01%
same,max response,[1]; [11],-5.23%
NC(=O)N1c2ccccc2CC(=O)c2ccccc21,"activity change, negative = inhibition",[1]; at 57.5 µM (top of the series),6.03% (inactive)
same,max response,[1]; [10],10.2%
same,max response,[1]; [11],19.4%
CN(Cc1cc(Br)cc(Br)c1N)C1CCCCC1,"activity change, negative = inhibition",[1]; at 57.5 µM (top of the series),-8.74% (inactive)
same,max response,[1]; [10],-7.97%
same,max response,[1]; [11],-15.4%
COC(=O)Nc1nc2ccc(S(=O)c3ccccc3)cc2[nH]1 (configuration not stated),"activity change, negative = inhibition",[1]; at 57.5 µM (top of the series),10.3% (inactive)
same,max response,[1]; [10],14.2%
same,max response,[1]; [11],29.6%
CC(C)NCC(O)c1ccc(NS(C)(=O)=O)cc1 (configuration not stated),outcome,[2],inactive
same,outcome,[3],inactive
same,outcome,[4],inactive
same,outcome,[5],inactive
same,Potency,[6],inactive
same,Potency,[7],inactive
same,Potency,[8],inactive
same,Potency,[9],inactive
O=C(O)C1CCCN(CCC=C(c2ccccc2)c2ccccc2)C1 (configuration not stated),outcome,[2],inactive
same,outcome,[3],inactive
same,outcome,[4],inactive
same,outcome,[5],inactive
same,Potency,[6],inactive
same,Potency,[7],inactive
same,Potency,[8],inactive
same,Potency,[9],inactive
CCN1CCCC1CNC(=O)c1cc(S(N)(=O)=O)ccc1OC (configuration not stated),outcome,[2],inactive
same,outcome,[3],inactive
same,outcome,[4],inactive
same,outcome,[5],inactive
same,Potency,[6],inactive
same,Potency,[7],inactive
same,Potency,[8],inactive
same,Potency,[9],inactive
CCN(CC)CC#CCOC(=O)C(O)(c1ccccc1)C1CCCCC1 (configuration not stated),outcome,[2],inactive
same,outcome,[3],inactive
same,outcome,[4],inactive
same,outcome,[5],inactive
same,Potency,[8],7.08 µM (active)
same,Potency,[9],12.6 µM (active)
CCCCCCNC(=O)n1cc(F)c(=O)[nH]c1=O,"activity change, negative = inhibition",[1]; at 57.5 µM (top of the series),8.3% (inactive)
same,max response,[1]; [10],11.2%
same,max response,[1]; [11],19.7%
NCCCC(O)(P(=O)(O)O)P(=O)(O)O,"activity change, negative = inhibition",[1]; at 57.5 µM (top of the series),6.27% (inactive)
same,max response,[1]; [10],-1.05%
same,max response,[1]; [11],16.4%
CCCc1cc(C(N)=S)ccn1,"activity change, negative = inhibition",[1]; at 57.5 µM (top of the series),6.18% (inactive)
same,max response,[1]; [10],8.06%
same,max response,[1]; [11],15.8%
OC(Cn1cncn1)(Cn1cncn1)c1ccc(F)cc1F,"activity change, negative = inhibition",[1]; at 57.5 µM (top of the series),11.9% (inactive)
same,max response,[1]; [10],12.6%
same,max response,[1]; [11],26.4%
Nc1[nH]c(=O)ncc1F,"activity change, negative = inhibition",[1]; at 25.7 µM (top of the series),0.855% (inactive)
same,max response,[1]; [10],2.68%
same,max response,[1]; [11],3.39%
COc1ccc2c(c1)c(CC(=O)OCC(=O)O)c(C)n2C(=O)c1ccc(Cl)cc1,"activity change, negative = inhibition",[1]; at 25.7 µM (top of the series),1.43% (inactive)
same,max response,[1]; [10],9.96%
same,max response,[1]; [11],10.1%
C1CCC(C(CC2CCCCN2)C2CCCCC2)CC1 (configuration not stated),"activity change, negative = inhibition",[1]; at 57.5 µM (top of the series),-9.69% (inactive)
same,max response,[1]; [10],-15.8%
same,max response,[1]; [11],-21.2%
NC(=O)c1cccc(N)c1,Potency,[7],inactive
COc1cc2ncnc(Nc3cccc(Cl)c3)c2cc1OC,Potency,[7],6.31 µM (active)
